An excerpt weighted towards active compounds, which were near 6% of everything screened.
D1 ag: human D1 receptor agonism; P21728; HEK293 T-REx D1 cells, calcium flux, agonist mode; activation, % at 2 µM; 1% of 360,000 active; AID 504660; in the data active means activation above about 30%; further: 0% is about no effect
Target sequence (P21728 whole entry, looked up): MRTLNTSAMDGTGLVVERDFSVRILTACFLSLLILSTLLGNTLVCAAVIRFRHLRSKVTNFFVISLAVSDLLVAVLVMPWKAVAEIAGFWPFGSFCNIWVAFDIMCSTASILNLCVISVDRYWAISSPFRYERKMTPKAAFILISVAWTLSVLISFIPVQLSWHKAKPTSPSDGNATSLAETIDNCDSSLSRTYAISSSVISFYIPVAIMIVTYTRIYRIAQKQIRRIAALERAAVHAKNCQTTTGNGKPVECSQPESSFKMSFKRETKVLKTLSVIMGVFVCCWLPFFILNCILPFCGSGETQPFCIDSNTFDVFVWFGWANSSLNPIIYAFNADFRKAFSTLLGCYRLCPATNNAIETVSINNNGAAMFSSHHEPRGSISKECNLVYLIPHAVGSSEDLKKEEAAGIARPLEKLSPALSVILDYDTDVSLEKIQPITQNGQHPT
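Inducible HEK293 T-REx D1 cells, force-coupled to calcium signalling, were plated at 4000 cells/well with tetracycline and held overnight at 30 C. After no-wash calcium dye loading, compound-evoked calcium rise over 180 s flagged agonists.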
D1 PAM: enhances dopamine response at the human D1 receptor. P21728. HEK293 TREx D1 cells, calcium flux, dopamine EC20 potentiation. potentiation, % at 10 µM. 0.036% of 360,000 active. AID 504651; in the data active means potentiation above about 30%; further: 0% is about no effect
D3 ag: activates the human D3 dopamine receptor; D3R DiscoveRx beta-arrestin cells, luminescence, 90 min; 0.58% of 410,000 active; P35462; max activation, %; in the data active means max activation above about 30%; further: 0% is about no effect
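Cells at 1500/well, incubated overnight, then treated with pinned compounds (dopamine as control) for 90 min at 37 degrees C. DiscoveRx reagent added for 30 - 60 minutes at room temperature; luminescence read.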
DRD3 antagonist: D3 dopamine receptor (human) antagonism; AID 652054; P35462; 2.5% of 360,000 active; max response, negative = inhibition, %; D3R cells, DiscoveRx beta-arrestin luminescence, antagonist mode; hits give low values; in the data active means max response below about -50%; inconclusive means no clear call, values can overlap the other calls; further: on the % scale 0 is the no-effect control and ±100 the full control effect
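Cells expressing the human receptor were seeded at 1500 cells/well, incubated overnight at 37 degrees C in 5% CO2, then exposed to library compounds with dopamine controls for 90 minutes at 37 degrees C before luminescent detection.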
D1 antagonist: blocks dopamine activation of the human D1 receptor | P21728 | HEK293 TREx D1 cells, calcium flux, dopamine EC80; hits give low values | activity change, negative = inhibition, % at 10 µM | 3.2% of 360,000 active | AID 504652; in the data active means activity change below about -30%; further: on the % scale 0 is the no-effect control and ±100 the full control effect
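Kinetic fluorescence of a calcium dye serves as the read-out. D1-expressing Hek293 Trex cells, induced overnight at 30 C, are exposed to compound for 180 s before an EC80 dopamine addition, then read 180 s further.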
Numbers without * were called inactive; ! = not confirmed by another sample.

What do the screens show for `CC(C)c1ccc(/C=C/C(=O)Nc2nn[nH]n2)cc1`?
D1 ag: 3; D1 PAM: -4; D1 antagonist: -31*

How did CCc1ccc(-c2cc(C)no2)cc1S(=O)(=O)NCCN1CCC(C)CC1 do in these assays?
D1 ag: 6; D1 PAM: -2; D3 ag: -17; DRD3 antagonist: -9; D1 antagonist: -13

What do the screens show for `O=C1NC(=O)C(=Cc2ccccc2)N1`?
D3 ag: 3; DRD3 antagonist: 5

What do the screens show for `COc1c(/C=N/Nc2ccc([N+](=O)[O-])cc2[N+](=O)[O-])c(C)nn1-c1ccccc1`?
D1 ag: 0; D1 PAM: 0; D3 ag: 0; DRD3 antagonist: -3; D1 antagonist: -33*

What do the screens show for `Cc1cc2ccccc2n1CCNC(=O)C(C)Oc1ccccc1` (centres undefined)?
D1 ag: 14; D1 PAM: 8; D3 ag: -18; DRD3 antagonist: -60*; D1 antagonist: 20

What do the screens show for `COc1ccc(S(=O)(=O)N2CCC(C(=O)NCc3ccncc3)CC2)cc1Cl`?
D1 ag: 0; D1 PAM: -2; D3 ag: -2; DRD3 antagonist: -6; D1 antagonist: -10

What do the screens show for `O=C(Nc1ccccc1)c1ccc(CN2CCc3ccccc3C2)cc1`?
D1 ag: 5; D1 PAM: -3; D3 ag: -4; DRD3 antagonist: inconclusive; D1 antagonist: -9

Results for C[C@@H]1[C@@H](Sc2ccccc2)CC(=O)O[C@@H]1c1ccc(-c2ccccc2)cc1 ?
D3 ag: 12; DRD3 antagonist: 4

How did COc1ccc(-n2ncc(C(C)NS(=O)(=O)c3cccs3)c2C)cc1 (centres undefined) do in these assays?
D1 ag: 3; D1 PAM: -2; D3 ag: -2; DRD3 antagonist: -76*; D1 antagonist: 0

What do the screens show for `O=C(Nc1cc(Cl)cc(Cl)c1)c1ccc(F)c(S(=O)(=O)NC2CCCCC2)c1`?
D1 ag: 3; D1 PAM: 2; D3 ag: -10; D1 antagonist: -4

What do the screens show for `CNCCCOc1ccc(C)cc1Br`?
D1 ag: 5; D1 PAM: -3; D3 ag: -8; DRD3 antagonist: -53*; D1 antagonist: 5

How did CC(C)(C)C(=O)N1CCN(c2nc3ccc(Br)cc3s2)CC1 do in these assays?
D1 ag: 9; D1 PAM: -2; D3 ag: -8; DRD3 antagonist: 0; D1 antagonist: -24

What do the screens show for `CCOC(=O)c1c(-c2ccccc2)csc1NC(=O)c1cccc(N2C(=O)CCC2=O)c1`?
D1 ag: 5; D1 PAM: 4; D3 ag: 62*; DRD3 antagonist: 44; D1 antagonist: -4

How did O=C(Nc1ccc(Oc2cccnc2)cc1)c1ccccc1F do in these assays?
D1 ag: 13; D1 PAM: -10; D3 ag: 0; DRD3 antagonist: -2; D1 antagonist: -42*

What do the screens show for `CCOC(=O)c1noc2ncnc(Nc3cccc(OC)c3)c12`?
D1 ag: 1; D1 PAM: -3; D3 ag: -3; D1 antagonist: -14

How did CCOc1ccc(-c2nnc3ccc(SC(C)C)nn23)cc1 do in these assays?
D1 ag: 2; D1 PAM: -3; D3 ag: 3; DRD3 antagonist: 0; D1 antagonist: -42*

How did Fc1ccc(C2Nc3cccc4cccc(c34)N2)cc1 do in these assays?
D1 ag: 3; D1 PAM: -3; D3 ag: -4; DRD3 antagonist: -75*; D1 antagonist: 4

Results for CCCCN(CC)CCNC(=O)c1cc2c(=O)[nH]c3ccccc3c2s1 ?
D1 ag: 1; D1 PAM: -3; D3 ag: -23; DRD3 antagonist: -54*; D1 antagonist: -6

How did NC(=O)c1ccc(N2CCN(S(=O)(=O)c3ccccc3)CC2)c([N+](=O)[O-])c1 do in these assays?
D1 ag: 12; D1 PAM: 1; D3 ag: 7; DRD3 antagonist: -5; D1 antagonist: -40*

What do the screens show for `CCn1nc(C(=O)OCC(=O)Nc2nc(-c3ccc(OC)cc3)cs2)c2ccccc2c1=O`?
D1 ag: 1; D1 PAM: 8; D3 ag: 35*; DRD3 antagonist: 90; D1 antagonist: 15
